PubChem BioAssay AID501 (PCMD, 2006)
In all, about 62,000 compounds went through this assay and about 35 (0.06%) were called active. Cut-off read from the data, not from the text of the source: active = inhibition above about 32% (passing the limit was not always enough); inconclusive = no clear call, values can overlap the other calls. The sample as a whole holds a higher share of actives than the screen did.

target: Cathepsin S (Homo sapiens) (UniProt P25774); test: blockers of CTSS protease activity – biochemical, compound mixtures (AID 501); conditions: recombinant cathepsin S, AMC dipeptide fluorescence, pooled mixtures; active compounds read high;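 tested at 5 µM per compound within 10-compound mixtures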;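 note: 0% = enzyme without compound and 100% = blank without enzyme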
Sequence (P25774 115-331 limits assumed): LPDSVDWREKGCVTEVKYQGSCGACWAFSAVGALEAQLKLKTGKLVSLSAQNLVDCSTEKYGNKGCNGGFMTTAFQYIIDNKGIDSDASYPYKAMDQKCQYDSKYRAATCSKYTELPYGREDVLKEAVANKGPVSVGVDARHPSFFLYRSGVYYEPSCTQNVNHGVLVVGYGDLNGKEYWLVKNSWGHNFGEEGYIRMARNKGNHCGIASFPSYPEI

inhibition, inactive:
COc1ccc(C(c2nnnn2Cc2cccs2)N2CCN(c3ccccc3)CC2)cc1OC (stereo unspecified) -6.06%
CCOc1ccc2[nH]c(=O)c(CN(Cc3nnnn3Cc3ccccc3)CC3CCCO3)cc2c1 (stereo unspecified) 6.16%
Cc1nn(-c2ccccc2)c2sc(C(=O)N(Cc3ccco3)C(C)C(=O)NC(C)(C)C)cc12 (stereo unspecified) 13.8%
CCN(CC)S(=O)(=O)c1ccc(NC(=O)CN(c2cccc(F)c2)S(C)(=O)=O)cc1 -8.46%
O=C(NC(c1ccccc1)c1ccccc1)N1CCN(CCO)CC1 10.9%
Cc1ccc(-c2noc(CSc3nnc(-c4ccccc4)n3C)n2)cc1 -4.08%
Cc1cc(C(F)(F)F)nn1-c1nc(-c2ccco2)cc(C(F)(F)F)n1 7.66%
CCOc1ccc(C2C(C(=O)O)c3ccccc3C(=O)N2CCN2CCOCC2)cc1 (stereo unspecified) 39.9%
O=C(NCCCN1CCN(Cc2ccccc2)CC1)C1CCN(S(=O)(=O)N2CCCC2)CC1 17.9%
COc1cccc(N(CC(=O)NC2CCCC2)C(=O)Cn2nnc(-c3ccc(C)cc3)n2)c1 -32.1%
CCOc1ccc(OCC)c(NC(=O)CN(C)S(=O)(=O)c2cccc3nsnc23)c1 -22.2%
CC(C)COC(=O)C1C2C=CC3(CN(C(C)c4ccc(Br)cc4)C(=O)C13)O2 (stereo unspecified) 14.7%
O=C(c1ccc2c(c1)C(=O)N(c1ccc(Cl)cc1)C2=O)N1CCN(c2ccccn2)CC1 2.28%
CCOC(=O)c1sc(N(Cc2ccccc2)C(=O)CN2C(=O)CN(C)C2=O)nc1C -1.84%
CC1=C(C(=O)OCc2ccccc2)C(c2ccco2)n2ncnc2N1 (stereo unspecified) 6.81%
Cn1c(=NC(=O)CSCC(=O)N2CCCCC2)sc2ccccc21 6.42%
CCOc1ccc(CC(=O)Nc2ccc(S(=O)(=O)Nc3cc(C)on3)cc2)cc1OCC -4.34%
COC(=O)c1ccc(NC(=O)CN(c2ccc(C)cc2)S(=O)(=O)c2c(C)n[nH]c2C)cc1 -7.46%
CC1(C)CC(CCC(=O)Nc2ccccc2Cl)C(=O)O1 (stereo unspecified) -3.38%
COc1cc(C(=O)N(Cc2ccc(N(C)C)cc2)C2CCS(=O)(=O)C2)cc(OC)c1OC (stereo unspecified) 0.64%
CCc1ccccc1NC(=O)CSc1nnc([C@@H](NC(=O)OC(C)(C)C)C(C)C)o1 9.29%
NC(=O)c1ccsc1NC(=O)c1ccco1 7.91%
Cc1nc(NC(=O)CCC(=O)O)sc1C(=O)N(C)C -4.56%
CCOC(=O)C1=C(CNC2CCCCC2)NC(=O)NC1c1cc(C)ccc1C (stereo unspecified) -0.495%
O=C(NCc1ccccn1)Nc1ccc(F)cc1 17.6%
CCC(C)Sc1nnc(-c2c[nH]c3ccccc23)n1CCOC (stereo unspecified) -1.22%
CCOc1ccc(-c2nnc(-c3ccco3)o2)cc1 -3.01%
CCOC(=O)CCCNC(=O)CN1C(=O)NC(CCc2ccccc2)C1=O (stereo unspecified) -3.72%
CCOC(=O)C1=C(CC)Nc2ccccc2N=C1NC(=O)c1cccc(S(=O)(=O)N2CCCC2)c1 -5.2%
Cc1c2cnn(-c3ccccc3)c(=O)c2c(C)n1CCCC(=O)N1CCN(C)CC1 -3.9%
COc1ccc(N(CC(=O)NC(C)(C)C)C(=O)c2ccco2)cc1 10.2%
CCn1c(=O)cc(O)c2ccccc21 9.68%
CCOC(=O)c1c(C)c(C(=O)NCCc2ccc(S(N)(=O)=O)cc2)c(C)n1CC -0.765%
Cc1cc(Nc2cccc(C)c2C)n2ncnc2n1 -1.92%
O=C(CCCn1c(=O)[nH]c2cc(Cl)ccc2c1=O)NCCN1CCN(c2ccccc2)CC1 13.6%
CC1CCCC(C)N1CCCNC(=O)c1cc2c(=O)n(C)c3ccccc3c2n1C (stereo unspecified) 7.08%
CN1CCN(Cc2c(O)ccc3c2oc(=O)c2ccccc23)CC1 6.08%
CCNS(=O)(=O)c1ccc(NC(=O)Nc2cccc(C(F)(F)F)c2)cc1 -6.53%
CCOC(=O)CNC(=O)CSc1nnc(COc2ccc(Cl)cc2)n1CC 17%
O=C(Nc1cccnc1)c1noc2c1CCCCC2 10.9%
O=C(c1ccc(S(=O)(=O)N2CCOCC2)cc1)N1CCN(c2ccccc2)CC1 -24.7%
FC(F)Oc1ccccc1C1CC(c2ccc(Br)s2)Nc2ncnn21 (stereo unspecified) 1.68%
O=C(CN1CCN(c2ncc(C(F)(F)F)cc2Cl)CC1)Nc1ccc2c(c1)OCO2 13.5%
Cc1cccc(N2CCN(Cc3c(C)n(C)n(-c4ccccc4)c3=O)CC2)c1C -2.31%
CCn1cc(C(=O)N2CCN(Cc3ccc4c(c3)OCO4)CC2)c2cc(OC)c(OC)cc2c1=O 0.555%
CCC(C)n1[nH]c(=O)c2c(C)cc(C)nc21 (stereo unspecified) 12.4%
CC1(C)SC2c3ccccc3C(=O)N2[C@@H]1C(=O)NCc1ccco1 (stereo partly specified) -3.88%
CC(=O)Nc1cc2ccc(OC(C)=O)cc2oc1=O -31.5%
Cc1ccc(-n2c(SCC(=O)Nc3ccc4c(c3)OCO4)nnc2-c2ccoc2C)cc1 7.19%
C=CCNC(=O)C1CC=CCC1C(=O)O (stereo unspecified) -2.51%
Cc1noc(NS(=O)(=O)c2ccc(N3CC(O)=C(c4ccccc4)C3=N)cc2)c1C -12.9%
Cc1ccc(NC(=O)CS(=O)CC(=O)N(c2ccccc2)C(C)C(=O)NC2CCCC2)cc1 (stereo unspecified) -27.8%
CCCCc1cc(=O)oc2cc(C)cc(OCc3nn[nH]n3)c12 1.43%
O=C(NCCCN1CCOCC1)c1cc(-c2ccc(Cl)cc2)on1 -0.13%
CC(=O)NCCc1ccc(S(=O)(=O)N(C)C2CCS(=O)(=O)C2)cc1 (stereo unspecified) 30%
O=C(C1CCN(CC2CCCCC2)CC1)N1CCCC1 -3%
COc1cc2ccccc2cc1C(=O)Nc1ccc(S(=O)(=O)Nc2cc(C)on2)cc1 -7.28%
CC1CCCC(N2CCN(C(=O)c3ccc(F)cc3)CC2)C1 (stereo unspecified) -4.6%
Cc1cc(=O)[nH]c(SCC(=O)N2c3ccccc3CC2C)n1 (stereo unspecified) 33.4%
O=C(O)CSCNC(=O)CC12CC3CC(CC(C3)C1)C2 1.12%
COc1ccc(C(=O)Cn2nnc(-c3ccc(N4CCOCC4)cc3)n2)cc1OC 8.22%
